Screens from PubChem.
DT40 TDP1 CPT = qHTS for Inhibitors of human tyrosyl-DNA phosphodiesterase 1 (TDP1): qHTS in cells in presence of CPT; chicken DT40 Tdp1-/-;hTDP1 cells + 20 nM CPT, ATP luminescence, 48 h; Potency, µM (series often up to 46.2 µM), usual class: inhibitors; actives 12% (n = 420,000); AID 686979, 2013; further: nearly all actives have a fitted effect of over 55% in size
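Chicken DT40 Tdp1-/- cells complemented with human TDP1, 400 cells/well, exposed to compounds plus 20 nM camptothecin for at least 48 h at 37 C; viability read as ATP content by CellTiter-Glo luminescence.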
RORg inh = qHTS for inhibitors of ROR gamma transcriptional activity | Drosophila S2 Gal4-RORgamma UAS-luciferase reporter, 20 h | Potency, µM (series often up to 53.6 µM), actives largely listed as inhibitors | actives 5.4% (n = 310,000) | AID 2551, 2010; further: nearly all actives have a fitted effect of over 60% in size
Target sequence (P51450 whole entry, looked up, the tested form may be a part): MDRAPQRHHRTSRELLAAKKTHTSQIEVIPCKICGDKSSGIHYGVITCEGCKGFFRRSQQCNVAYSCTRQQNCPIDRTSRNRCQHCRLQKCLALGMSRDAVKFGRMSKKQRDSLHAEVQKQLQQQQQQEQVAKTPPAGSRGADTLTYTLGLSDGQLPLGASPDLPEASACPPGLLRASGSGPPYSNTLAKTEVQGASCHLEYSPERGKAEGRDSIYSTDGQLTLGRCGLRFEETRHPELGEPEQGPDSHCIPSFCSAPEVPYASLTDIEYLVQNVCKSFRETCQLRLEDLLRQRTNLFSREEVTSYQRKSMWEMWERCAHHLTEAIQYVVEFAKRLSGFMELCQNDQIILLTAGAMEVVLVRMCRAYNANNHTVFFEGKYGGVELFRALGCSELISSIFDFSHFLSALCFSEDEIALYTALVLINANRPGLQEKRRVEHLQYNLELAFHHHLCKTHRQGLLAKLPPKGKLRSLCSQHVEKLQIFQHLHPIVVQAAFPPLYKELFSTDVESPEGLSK
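Drosophila Schneider cells stably carrying a metallothionein-driven Gal4 DBD–ROR gamma fusion and a UAS-Photinus luciferase reporter were exposed to compound for 1 hr, then induced with copper sulfate (700 uM final) for 20 hr at ambient temperature before luminescence reading.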
DT40 TDP1 no CPT = qHTS for Inhibitors of human tyrosyl-DNA phosphodiesterase 1 (TDP1): qHTS in cells in absence of CPT. DT40 Tdp1-/- hTDP1 cells, no CPT, ATP luminescence, 48 h. Potency, µM (doses to about 46.2 µM), usual class: inhibitors. actives 15% (n = 420,000); further: nearly all actives have a fitted effect of over 55% in size
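No-CPT arm: Tdp1-/-;hTDP1 DT40 cells (400/well) plus compounds, incubated ≥48 hr at 37 °C. Readout CellTiter-Glo luminescence.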
ELG1 DNA repair = qHTS screen for small molecules that inhibit ELG1-dependent DNA repair in human embryonic kidney (HEK293T) cells expressing luciferase-tagged ELG1; HEK293T ELG1-luciferase reporter, luminescence, 16 h; DNA damage induced by 5-fluorouridine; Potency, µM (series often up to 46.1 µM), most hits filed as inhibitors; actives 2.3% (n = 330,000); AID 504467, 2011; further: nearly all actives have a fitted effect of over 55% in size
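Step one: seed 2,000 cells per well. Step two: pin-transfer compound or DMSO alongside 5-fluorouridine. Step three: incubate 16 hr, 37 °C, 5% CO2. Step four: add ONE-Glo, wait 30 min, read luminescence.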
Gal4-VP16 FLuc = VP16 counterscreen qHTS for inhibitors of ROR gamma transcriptional activity; Drosophila S2 Gal4-VP16 UAS-luciferase, luminescence, 20 h; Potency, µM (titrated, usually from 53.6 µM), usual class: inhibitors; actives 3.5% (n = 310,000);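 further: Gal4-VP16 expression switched on by copper sulfate through the metallothionein promoter; nearly all actives have a fitted effect of over 50% in size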
IL1B secr inh = qHTS for Inhibitors of Inflammasome Signaling: IL-1-beta AlphaLISA Primary Screen; THP-1 LPS/ATP IL-1B secretion, AlphaLISA, 16 h; hits give low values; activity change, % at 57.5 µM; actives 4.7% (n = 360,000); in the data active means activity change below about -50%; inconclusive means mostly about -30% to -49%
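THP-1 cells pretreated 1 hr with compounds (up to 57.5 uM final), then stimulated with LPS (250 ng/mL final) plus ATP (1.25 mM final); secreted IL-1B measured by AlphaLISA after 16 hr, decreased signal indicating inhibition.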
Of the large screens only hits and unclear results are named; the others gave an inactive call. Sampled rows, rich in hits. Any-hit rate of the full collection: about 21%. Unless noted, the call rests on the fitted dose curve; in most records, active means well fitted curve in the direction sought with a large enough effect; inconclusive means small, poorly fitted or top-dose-only effect, or another doubt; inactive means no such curve, though single readings can be large; an effect the other way counts as inactive or inconclusive.

COC(=O)c1ccc(-n2nnnc2SCC(=O)Nc2cc(OC)ccc2OC)cc1	DT40 TDP1 CPT inconclusive
Nc1c(S(=O)(=O)c2cccs2)c2nc3ccccc3nc2n1Cc1cccs1	DT40 TDP1 CPT inconclusive, DT40 TDP1 no CPT inconclusive
NNC(=O)CSc1nc(-c2ccccc2)cn1-c1ccccc1	RORg inh 5.6µM, ELG1 DNA repair inconclusive
CC1(C)OC2CC3C4CCC5=CC(=O)C=C[C@@]5(C)[C@]4(F)C(O)C[C@@]3(C)[C@]2(C(=O)CO)O1 (some centres undefined)	none (no result: ELG1 DNA repair, IL1B secr inh)
O=C(NCC(O)c1ccc([N+](=O)[O-])cc1)Nc1ccccc1 (centres undefined)	none
Cn1c(SCC(=O)N2c3ccccc3Sc3ccc(Cl)cc32)nnc1-c1ccco1	DT40 TDP1 CPT 20.6µM, DT40 TDP1 no CPT inconclusive, ELG1 DNA repair 18.4µM
CCCCCCCc1n[nH]c(=S)n1Cc1ccccc1	DT40 TDP1 CPT inconclusive, RORg inh 1.26µM, DT40 TDP1 no CPT inconclusive, Gal4-VP16 FLuc inconclusive
Cn1c(SCC(=O)Nc2ccccc2C(F)(F)F)nc2c(c1=O)SCC2	DT40 TDP1 CPT 16µM, DT40 TDP1 no CPT 10µM
COc1cccc(-c2cc(CNC(=O)[C@H]3O[C@@H](n4ccc(N)nc4=O)[C@H](O)[C@@H]3O)no2)c1	none (no result: RORg inh, ELG1 DNA repair, Gal4-VP16 FLuc)
CC(C)(C)NC(=O)CN(Cc1ccccc1)S(=O)(=O)c1ccccc1	IL1B secr inh -74
N#C/C(=C(/O)COC(=O)CCC1CCCCC1)c1nc2ccccc2[nH]1	DT40 TDP1 CPT 5.2µM, RORg inh 11µM, DT40 TDP1 no CPT 4.1µM, Gal4-VP16 FLuc 10µM, IL1B secr inh -85
Cc1ccc2c(C)c(C(=O)N3CCCCC3CO)oc2c1C (centres undefined)	DT40 TDP1 CPT 18.4µM, DT40 TDP1 no CPT 13µM, ELG1 DNA repair inconclusive
O=C(Nc1ccc(NC(=O)C2CC2)cn1)c1ccccc1	RORg inh 12.6µM, ELG1 DNA repair inconclusive, Gal4-VP16 FLuc 0.1µM
COC(=O)c1ccc(Oc2c(Cl)cccc2[N+](=O)[O-])cc1	RORg inh 7.94µM
COc1cccc(CNC(=O)c2ccc3nc(CCc4ccccc4)oc3c2)c1OC	DT40 TDP1 no CPT inconclusive (no result: RORg inh, ELG1 DNA repair, Gal4-VP16 FLuc, IL1B secr inh)
Cc1c(C(=O)NCc2ccc3c(c2)OCO3)sc2nc(-c3ccccc3)cn12	DT40 TDP1 CPT inconclusive, DT40 TDP1 no CPT 15µM
S=c1[nH]nc(CCc2nc3ccccc3[nH]2)n1-c1ccccc1	none
CCC12C(=Nc3c(Cl)cccc31)C[C@@H]1CCN3C(=O)CCC[C@H]2[C@H]13 (some centres undefined)	DT40 TDP1 CPT inconclusive, DT40 TDP1 no CPT inconclusive (no result: RORg inh, ELG1 DNA repair, Gal4-VP16 FLuc)
CC1CCN(C(=O)CSc2nc(=O)n3ccccc3n2)CC1	none (no result: RORg inh, Gal4-VP16 FLuc)
COC(=O)N/N=C/c1ccc(OS(=O)(=O)c2ccc(C)cc2)c(OC)c1	DT40 TDP1 no CPT inconclusive, IL1B secr inh -72
O=C(c1ccc(CS(=O)(=O)c2c(Cl)cccc2Cl)o1)N1CCN(c2ccccn2)CC1	DT40 TDP1 CPT inconclusive, DT40 TDP1 no CPT inconclusive, ELG1 DNA repair inconclusive
CCCCNc1nc2ccccc2[nH]1	DT40 TDP1 CPT inconclusive, DT40 TDP1 no CPT inconclusive
Cc1ccc(-c2nn(-c3ccccc3)cc2C(=O)N2CCN(C3CCS(=O)(=O)C3)CC2)cc1 (centres undefined)	none (no result: RORg inh, Gal4-VP16 FLuc)
CS(=O)(=O)c1cc([N+](=O)[O-])c(Sc2nc3ccccc3[nH]2)c([N+](=O)[O-])c1	DT40 TDP1 CPT 2.91µM, RORg inh 2.51µM, DT40 TDP1 no CPT 4.61µM, Gal4-VP16 FLuc 3.16µM
CCN1CCCC1CNC(=O)c1cc2c(C)nc3ccccc3c2o1 (centres undefined)	none (no result: IL1B secr inh)
CCc1ccc(NC(=O)CC2C(=O)N(c3ccc(Cl)cc3)C(=O)N2C2CCCC2)cc1 (centres undefined)	DT40 TDP1 CPT inconclusive, DT40 TDP1 no CPT 18µM (no result: RORg inh, ELG1 DNA repair, Gal4-VP16 FLuc, IL1B secr inh)
